From PubChem
HCMV inh = qHTS Assay for inhibitors of the human cytomegalovirus (HCMV); activity change, negative = inhibition, % at 57.5 µM; AID 1259415, 2018; 4.5% of 410,000 active; HFF cells, HCMV-luciferase reporter, 72 h; hits give low values; in the data active = activity change below about -60%; inconclusive = no clear call, values can overlap the other calls; inactive = above about -39%
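Two compound doses tested in HFFs infected with HCMV-luciferase, MOI 1 PFU/cell, 72 h at 37C. Lysate luminescence read with OneGlo; data normalized against buffer-only and 10uM Salinomycin inhibitor controls.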
Giardia FBPA inh-1 = qHTS Assay for Inhibitors of Fructose-1,6-bisphosphate Aldolase from Giardia Lamblia; Potency, µM (top dose mostly 59.6 µM), inactives show top-dose activity, negative = inhibition, hits mostly inhibitors; 0.71% of 290,000 active; A8B2U2; purified Giardia FBPA; also: potency is read from the fitted curve at half-maximal effect; nearly all actives have a fitted effect of over 55% in size
Target sequence (A8B2U2 whole entry, looked up): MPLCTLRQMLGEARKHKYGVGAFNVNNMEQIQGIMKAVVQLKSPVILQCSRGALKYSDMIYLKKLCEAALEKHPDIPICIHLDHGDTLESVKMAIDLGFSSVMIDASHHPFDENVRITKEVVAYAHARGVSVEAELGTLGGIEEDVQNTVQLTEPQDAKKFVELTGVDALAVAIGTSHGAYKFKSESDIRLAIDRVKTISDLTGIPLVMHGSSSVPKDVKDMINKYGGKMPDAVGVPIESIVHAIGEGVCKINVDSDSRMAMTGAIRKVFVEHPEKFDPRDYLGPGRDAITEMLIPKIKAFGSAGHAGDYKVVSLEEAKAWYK
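40 nM FBPA preincubated 10 min at RT with compound (up to 57.5 uM final), then substrate plus GAPDH/TPI/NAD/arsenate coupling and diaphorase/resazurin added. Fluorescence read after 20 min at RT, 525/598 nm.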
Pf growth 96h = Primary qHTS for delayed death inhibitors of the malarial parasite plastid, 96 hour incubation. P. falciparum luciferase reporter growth, 96 h. Potency, µM (top dose mostly 28.7 µM), inactives show at the highest dose activity change, negative = inhibition, usual class: inhibitors. 6.9% of 320,000 active. AID 504834, 2011; also: potency is read from the fitted curve at half-maximal effect
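Plates of compound plus infected erythrocytes (2% hematocrit, 0.05% parasitemia final) incubate 96 hours, 37 C, 5% CO2. Detection reagent added; reduced luminescence from the parasites' luciferase reporter flags inhibition.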
Pf growth 48h = Primary qHTS for delayed death inhibitors of the malarial parasite plastid, 48 hour incubation. P. falciparum luciferase growth in erythrocytes, 48 h. Potency, µM (doses to about 28.7 µM), without a hit: at the top dose activity change, negative = inhibition, usual class: inhibitors. 5.9% of 310,000 active. AID 504832, 2011; also: potency is read from the fitted curve at half-maximal effect
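First compound was added to culture medium, then infected red cells at 0.1% parasitemia and 2% hematocrit (final). After incubation at 37 C under 5% CO2, luciferase detection reagent was dispensed and light output recorded.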
Sm TGR block = qHTS Assay for the Inhibitors of Schistosoma Mansoni Peroxiredoxins; Potency, µM (series often up to 114 µM), for the others: top-dose activity change, negative = inhibition, actives largely listed as inhibitors; purified TGR, DTNB reduction, TNB absorbance 405 nm; 3% of 360,000 active; Schistosoma mansoni thioredoxin glutathione reductase (TGR), Q962Y6; AID 485364, 2010; also: potency is read from the fitted curve at half-maximal effect; nearly all actives have a fitted effect of over 60% in size
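Kinetic colorimetric format: TGR-catalysed, NADPH-driven DTNB reduction monitored via TNB absorbance. Enzyme dispensed at 20 nM; compound exposure 15 min at room temperature before reaction start.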
Giardia growth = qHTS Assay for Inhibitors of Fructose-1,6-bisphosphate Aldolase from Giardia Lamblia: Giardia lamblia growth inhibition; shares compounds with Giardia FBPA inh-1; Giardia lamblia trophozoite growth inhibition; Potency, µM (doses to about 57.5 µM), without a hit: top-dose activity change, negative = inhibition, usual class: inhibitors; 5% of 1,500 active; AID 2785, 2010;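 also: potency is read from the fitted curve at half-maximal effect; trophozoites exposed to compound for 48 h at 37 °C; nearly all actives have a fitted effect of over 70% in size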
Mammalian tox = qHTS Assay for Inhibitors of Fructose-1,6-bisphosphate Aldolase from Giardia Lamblia: Mammalian cellular toxicity; shares compounds with Giardia FBPA inh-1; Potency, µM (doses to about 57.5 µM), without a hit: at the highest dose viability change, negative = toxicity, most hits filed as inhibitors; mammalian cell viability counter-screen, qHTS; 4% of 1,500 active;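 also: Chinese hamster ovary cells used as mammalian cytotoxicity surrogate; viability measured as cellular ATP by luminescence; potency is read from the fitted curve at half-maximal effect; compound exposure lasted 48 h before reading; nearly all actives have a fitted effect of over 60% in size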
Giardia FBPA inh-2 = qHTS Assay for Inhibitors of Fructose-1,6-bisphosphate Aldolase from Giardia Lamblia: Primary screen confirmation; shares compounds with Giardia FBPA inh-1; purified Giardia aldolase enzyme activity, qHTS; Potency, µM (titrated, usually from 57.5 µM), inactives show at the top dose activity change, negative = inhibition, actives largely listed as inhibitors; 5% of 1,500 active; also: potency is read from the fitted curve at half-maximal effect; nearly all actives have a fitted effect of over 45% in size
Rabbit aldolase = qHTS Assay for Inhibitors of Fructose-1,6-bisphosphate Aldolase from Giardia Lamblia: Rabbit FBPA Selectivity; shares compounds with Giardia FBPA inh-1; Rabbit muscle FBPA enzyme inhibition, selectivity counter-screen; Potency, µM (series often up to 57.5 µM), inactives show at the highest dose activity, negative = inhibition, actives largely listed as inhibitors; 4% of 1,500 active; AID 2794, 2010; also: potency is read from the fitted curve at half-maximal effect; nearly all actives have a fitted effect of over 60% in size
Target sequence (P00883 whole entry, looked up): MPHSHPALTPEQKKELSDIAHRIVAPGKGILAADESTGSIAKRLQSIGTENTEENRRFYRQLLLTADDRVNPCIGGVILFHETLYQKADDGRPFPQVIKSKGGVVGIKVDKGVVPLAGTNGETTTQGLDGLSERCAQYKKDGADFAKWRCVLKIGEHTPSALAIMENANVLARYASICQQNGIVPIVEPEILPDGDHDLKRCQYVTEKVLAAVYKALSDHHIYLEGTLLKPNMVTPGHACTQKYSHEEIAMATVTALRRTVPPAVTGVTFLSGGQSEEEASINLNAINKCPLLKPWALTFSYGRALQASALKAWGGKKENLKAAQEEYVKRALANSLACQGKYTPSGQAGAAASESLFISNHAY
GAPDH counter = qHTS Assay for Inhibitors of Fructose-1,6-bisphosphate Aldolase from Giardia Lamblia: Coupling assay counterscreen confirmation; 6% of 1,500 active; shares compounds with Giardia FBPA inh-1; GAPDH coupling enzyme counterscreen, biochemical, qHTS; Potency, µM (series often up to 57.5 µM), for inactives: at the highest dose activity change, negative = inhibition, hits mostly inhibitors; AID 2795, 2010; also: potency is read from the fitted curve at half-maximal effect; nearly all actives have a fitted effect of over 55% in size
The depositor's hits bear a star; ? = inconclusive; nt = no result given; ! = a repeat was not active; [ ] = another dose, or the depositor's remark. Most compounds without a hit are left out; they make up all but 14% or so of the library. Unless noted, calls follow the shape of the dose curve; as a rule, active = well fitted curve in the direction sought with a large enough effect; inconclusive = small, poorly fitted or top-dose-only effect, or another doubt; inactive = no such curve, though single readings can be large; an effect the other way counts as inactive or inconclusive. % is scaled to controls: 0 for no effect and ±100 for the full control effect.

SMILES	HCMV inh	Giardia FBPA inh-1	Pf growth 96h	Pf growth 48h	Sm TGR block	Giardia growth	Mammalian tox	Giardia FBPA inh-2	Rabbit aldolase	GAPDH counter
O=C(O)c1cccc(-n2c(-c3cnccn3)n[nH]c2=S)c1	-12	20µM*	?	15%	5%	10%[10.4 µM]	-1%	0%	3%	8%
CCOc1ccc(CN2CCN(S(=O)(=O)c3ccc(NC(C)=O)cc3)CC2)cc1	-67*	16µM*	0%	?	-10%	?	1%	3%	7%	4%
Cc1ccccc1CN1CCNCC1	17	-16%	7%	14%	-11%	nt	nt	nt	nt	nt
C=CCn1c(-c2ccncc2)n[nH]c1=S	-32	2.5µM*	?	15%	-1%	-12%	-13%	6%	4%	15%
CN1CCN(c2cc(-c3ccccc3Cl)ncn2)CC1	nt	7%	nt	nt	nt	nt	nt	nt	nt	nt
O=C(Nn1cc(C(=O)Nc2ccc(F)cc2F)c2ccccc2c1=O)c1cnccn1	-22	18µM*	?	?	2%	?	-9%	-9%	1%	-17%
COc1ccc(N2CC(C(=O)N/N=C/c3cc([N+](=O)[O-])ccc3O)CC2=O)cc1 (centres undefined)	-6	13%	0%	?	-3%	nt	nt	nt	nt	nt
CCOC(=O)c1cnc(-n2nc(C)cc2C)[nH]c1=O	-1	4.5µM*	-18%	-13%	8%	-7%[38.3 µM]	-12%	-21%	-11%	-14%
Cc1cccc(C)c1NC(=S)NC(C)CCc1ccccc1 (centres undefined)	-17	8%	?	-81%	-11%	nt	nt	nt	nt	nt
CC(=O)Nc1cc(OC(C)=O)c2nonc2c1OC(C)=O	-104*	0.045µM*	5%	10µM*	8.9µM*	?	16µM*	3.5µM*	4.5µM*	2µM*
COC(=O)c1ccc(NC(=O)CCCN2C(=O)NC(C)(C)C2=O)cc1	-8	nt	-11%	5%	2%	nt	nt	nt	nt	nt
COC(=O)/C=C/c1cccc(N(Cc2ccc(-c3ccc(N(C)C)cc3)cc2)C(=O)C2CCCCC2)c1	nt	-8%	nt	nt	nt	nt	nt	nt	nt	nt
CCNC(=S)NNc1ccccc1	57	11µM*	37%	13%	14µM*	-13%[10.4 µM]	11%	3%	11%	2%
Cc1ccc(S(=O)(=O)Nc2ncccn2)cc1	-7	22µM*	-7%	0%	-14%	-7%	21%	5%	18%	6%
Cc1cc(-c2ccco2)c(C#N)c2nc3ccccc3n12	-30	1.3µM*	154%	14%	28µM*	-19%[38.3 µM]	-29%	?	?	?
Cc1cnc(NC(=O)c2cccc(S(=O)(=O)N3CCOCC3)c2)s1	1	nt	?	18%	-1%	nt	nt	nt	nt	nt
CC(C)n1cnc2c(=S)nc[nH]c21	-5	3.2µM*	?	?	70%	6%[38.3 µM]	-2%	-2%	-20%	?
COC(=O)Oc1nsnc1N1CCOCC1	-37	14µM*	?	20%	-7%	-28%	10%	-13%	?	?
O=C1C(=O)c2ccccc2-c2ccccc21	-101*	0.14µM*	?	nt	?	13µM*	20µM*	1.1µM*	0.89µM*	1.1µM*
N#Cc1ccc(N=c2ssnc2Cl)cc1	-30	16µM*	12µM*!	43%	?	-8%	-12%	-23%	40µM*	11%
Clc1cccc(Cl)c1CSc1nnc([C@@H]2CCCN2)o1	69	-11%	45%	6%	-1%	nt	nt	nt	nt	nt
COCCNc1ncnc2c1[nH]c1ccccc12	23	-1%	-3%	-1%	8%	nt	nt	nt	nt	nt
COc1ccccc1C(=O)Nc1c(C(=O)c2ccccc2)oc2ccccc12	-16	nt	nt	nt	0%	nt	nt	nt	nt	nt
O=C(Nc1ccc2nc3n(c(=O)c2c1)CCCCC3)c1ccccc1[N+](=O)[O-]	-32	nt	7%	-4%	-9%	nt	nt	nt	nt	nt
Cc1nnc(SCc2cc(=O)[nH]c(=S)[nH]2)s1	-39	7.9µM*	?	10%	nt	-25%	0%	5%	7%	13%
SMILES	HCMV inh	Giardia FBPA inh-1	Pf growth 96h	Pf growth 48h	Sm TGR block	Giardia growth	Mammalian tox	Giardia FBPA inh-2	Rabbit aldolase	GAPDH counter
O=C(COc1coc(CN2CCN(c3ccccc3)CC2)cc1=O)Nc1ccccc1	10	nt	?	?	?	nt	nt	nt	nt	nt
CNC(=S)N(C)CCc1cc2c(c(OC)c1C=C1C(=O)NC(=O)NC1=O)OCO2	-5	7.1µM*	5.2µM*	?	?	-9%[38.3 µM]	-6%	-9%	1%	3%
Cn1cnc([N+](=O)[O-])c1Sc1ncccc1N	24	18µM*	nt	-11%	?	27%	3%	1%	6%	-18%
Cc1ccccc1N=Cc1cccc(O)c1O	nt	5.6µM*	3%	?	5µM*	20µM*	-10%	11µM*	32µM*	32µM*
CCCCNc1nc(Oc2ccc(OCC)nn2)nc(N2CCOCC2)n1	28	nt	nt	nt	-1%	nt	nt	nt	nt	nt
CC(=O)c1ccc(N=Nc2c(C)[nH]n(-c3ccccc3)c2=O)cc1	15	7.1µM*	7%	29%	3%	?	-2%	5%	4%	5%
NC(=O)C1CCN(C(=O)C2CC(=O)N(Cc3ccccc3)C2)CC1 (centres undefined)	-6	nt	15%	15%	6%	nt	nt	nt	nt	nt
Nc1nc(SCc2ccc3c(c2)OCO3)n[nH]1	-18	-11%	29%	12%	0%	nt	nt	nt	nt	nt
C=CCn1c(-c2ccoc2)n[nH]c1=S	-12	2.5µM*	45%	17%	-26%	?	-4%	-1%	4%	0%
